# From PubChem BioAssay (EPA / NIEHS)
# Records with an inconclusive call do not appear. Where a structure was tested more than once in an assay, its records may differ in their call. Active and inactive are the calls of the source. The calls were made as follows, unless noted: active = hit-call score of the fitted dose curve at least 0.9, where 1 is the maximum; inactive = score below 0.9.
# What was measured:
# [1] = molecular target: Glucocorticoid receptor (Homo sapiens) (UniProt P04150); experiment: ATG_GR_TRANS: Attagene TRANS-FACTORIAL HepG2 Assay for human Glucocorticoid Receptor (GR) (AID 2282978; active = hit-call score of the fitted dose curve at least 0.9, where 1 is the maximum;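 also: activators score as hits since higher reporter transcript over DMSO is fitted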); settings: HepG2 Attagene TRANS GR reporter, mRNA transcription
# How it was run: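 Transiently transfected HepG2 cells express chimeric NR-GAL4 proteins acting on GAL4-UAS reporter units. Compounds are applied for 24 h. mRNA induction over DMSO is measured by capillary electrophoresis.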
# [2] = molecular target: Oxysterols receptor LXR-alpha (Homo sapiens) (UniProt Q13133); experiment: ATG_LXRa_TRANS: Attagene TRANS-FACTORIAL HepG2 Assay for human Liver X Receptor alpha (LXRa) (AID 2282980; active = hit-call score of the fitted dose curve at least 0.9, where 1 is the maximum); settings: HepG2 Attagene TRANS reporter, LXRa transactivation
# How it was run: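 In this multiplexed TRANS system, compounds act on HepG2 cells carrying GAL4-UAS reporter units and a receptor-GAL4 fusion for 24 h. Induced reporter RNA is amplified, fluorescently labelled and sized by capillary electrophoresis, with DMSO as baseline.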
# [3] = molecular target: Hepatocyte nuclear factor 4-alpha (Homo sapiens) (UniProt P41235); experiment: ATG_HNF4a_TRANS: Attagene TRANS-FACTORIAL HepG2 Assay for human Hepatocyte Nuclear Factor 4 alpha (HNF4a) (AID 2282982; active = hit-call score of the fitted dose curve at least 0.9, where 1 is the maximum); settings: HepG2 HNF4a transactivation reporter, mRNA readout
# How it was run: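 HepG2 cells transiently transfected with HNF4a-Gal4 chimera and GAL4-UAS reporter units, dosed for 24 h. Reporter mRNA measured by RT-PCR, fluorescent primer extension and capillary electrophoresis; gain-of-signal fitted relative to DMSO.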
# [4] = ATG_M_06_TRANS: Attagene TRANS-FACTORIAL HepG2 Assay for M06 Transcription Factor (Internal Marker) (AID 2282983; active = hit-call score of the fitted dose curve at least 0.9, where 1 is the maximum;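 also: reporter transcript level by RT-PCR then capillary electrophoresis fluorescence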); settings: HepG2 Attagene TRANS M06 internal marker reporter
# How it was run: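 Internal-marker background readout from a multiplexed TRANS reporter system in HepG2; 24 h dosing; mRNA induction quantified by RT-PCR plus capillary electrophoresis fluorescence; DMSO as negative control and baseline.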
# [5] = molecular target: Nuclear receptor subfamily 4 group A member 2 (Homo sapiens) (UniProt P43354); experiment: ATG_NURR1_TRANS: Attagene TRANS-FACTORIAL HepG2 Assay for human Nuclear Receptor Related Protein 1 (NURR1) (AID 2282985; active = hit-call score of the fitted dose curve at least 0.9, where 1 is the maximum); settings: HepG2 Attagene TRANS reporter, mRNA readout
# How it was run: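 HepG2 cells transiently transfected with NURR1-Gal4 chimera and GAL4-UAS reporter units; after 24 hr compound exposure, reporter mRNA quantified by RT-PCR and capillary electrophoresis; gain of signal fitted against DMSO.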
# [6] = molecular target: Nuclear respiratory factor 1 (Homo sapiens) (UniProt Q16656); experiment: ATG_NRF1_CIS: Attagene CIS-FACTORIAL HepG2 Assay for human Nuclear Respiratory Factor 1 (NRF1) Orphan Gene (AID 2282987); settings: HepG2 NRF1 cis-element reporter, Attagene multiplex; actives raise or lower the signal
# How it was run: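 Reporter mRNA induction or loss in HepG2 cells after 24 h dosing; cis-regulated reporter constructs report endogenous transcription-factor activity. Quantified by RT-PCR/capillary electrophoresis fluorescence, DMSO-referenced.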
# [7] = molecular target: Myc proto-oncogene protein (Homo sapiens) (UniProt P01106); experiment: ATG_Myc_CIS: Attagene CIS-FACTORIAL HepG2 Assay for human Myelocytomatosis (Myc) Proto-Oncogene Transcription Factor (AID 2282990); settings: HepG2, Attagene cis-reporter transcription factor activity; actives raise or lower the signal
# How it was run: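 Fluorescence intensity of reporter-specific cDNA fragments, separated by capillary electrophoresis, gives the signal. Transfected HepG2 cells carrying cis-promoter reporter constructs are incubated with compound for 24 h; DMSO serves as baseline.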
# [8] = ATG_NRF2_ARE_CIS: Attagene CIS-FACTORIAL HepG2 Assay for human Nuclear Factor Erythroid 2 Related Factor 2 (NFR2) response to Antioxidant Response Elements (ARE) (AID 2282992); settings: HepG2 Attagene ARE/NRF2 reporter, transcription factor activity; actives raise or lower the signal;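 as to AC50: reporter mRNA level measured by RT-PCR and capillary electrophoresis fluorescence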
# How it was run: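 Transient MRTU transfection of HepG2; 24 h compound exposure; TriZol RNA, RT with oligo(dT), PCR, 6-FAM primer extension, HpaI cut, CE. Bidirectional fit vs DMSO.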
# [9] = ATG_Oct_MLP_CIS: Attagene CIS-FACTORIAL HepG2 Assay for human Octamer-Binding Transcription Factor (Oct) (AID 2282993); settings: HepG2 Attagene cis-factorial Oct reporter, mRNA; actives raise or lower the signal
# How it was run: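 After 24 h compound exposure, transfected HepG2 cells were lysed for total RNA; reporter-specific cDNA was PCR-amplified, fluorescently labelled and sized by capillary electrophoresis. Bidirectional curve fitting used DMSO as baseline.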
# [10] = molecular target: Cellular tumor antigen p53 (Homo sapiens) (UniProt P04637); experiment: ATG_p53_CIS: Attagene CIS-FACTORIAL HepG2 Assay for human p53 Transcription Factor (AID 2282994); settings: HepG2 p53 cis-element reporter, Attagene mRNA; actives raise or lower the signal
# How it was run: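 HepG2, transient MRTU transfection (cis promoter elements, endogenous TFs); 24 h dosing; RNA isolation, RT-PCR, 6-FAM primer extension, HpaI digest, CE fluorescence; bidirectional fit vs DMSO.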
# [11] = BSK_3C_TissueFactor: BioMAP Diversity Plus: 3C Assay for Tissue Factor Biomarker Activity (AID 2282997); settings: BioMAP 3C HUVEC, tissue factor biomarker readout; actives raise or lower the signal
# How it was run: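 Endothelial monolayers (human umbilical vein, primary) are dosed, incubated 24 h, and assayed for Tissue Factor by ELISA; DMSO serves as negative control for bidirectional fitting.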
# [12] = BSK_3C_uPAR: BioMAP Diversity Plus: 3C Assay for Urokinase-type plasminogen activator receptor (uPAR) Biomarker Activity (AID 2282998); settings: BioMAP 3C HUVEC, uPAR biomarker ELISA; actives raise or lower the signal
# How it was run: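 Values derive from bidirectional curve fitting relative to DMSO, which served as baseline of activity. uPAR was measured by ELISA in human umbilical vein endothelial primary cultures 24 h after compound addition.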
# [13] = BSK_3C_VCAM1: BioMAP Diversity Plus: 3C Assay for Vascular cell adhesion molecule 1 (VCAM1) Biomarker Activity (AID 2282999); settings: BioMAP 3C HUVEC, VCAM1 ELISA, cytokine-stimulated; actives raise or lower the signal
# How it was run: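 Human umbilical vein endothelial cells (3C system), biomarker read by ELISA 24 h after dosing; bidirectional fit against DMSO baseline. Cytotoxicity tracked by SRB total-protein staining in parallel cultures at biomarker time.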
# [14] = BSK_4H_Eotaxin3: BioMAP Diversity Plus: 4H Assay for Eotaxin 3 Biomarker Activity (AID 2283000); settings: primary human endothelial cells (HUVEC); actives raise or lower the signal;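 as to outcome: CCL26 protein level quantified by ELISA in parallel with SRB cytotoxicity check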
# How it was run: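 ELISA quantitation of CCL26 (Eotaxin-3) protein from chemically dosed human vascular endothelial cells at 24 h; increases and decreases both scored relative to DMSO-treated baseline.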
# [15] = molecular target: Bile acid receptor (Homo sapiens) (UniProt Q96RI1); experiment: ATG_FXR_TRANS: Attagene TRANS-FACTORIAL HepG2 Assay for Farnesoid X Receptor (FXR) (AID 2282979; active = hit-call score of the fitted dose curve at least 0.9, where 1 is the maximum;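 also: hits raise reporter mRNA above DMSO so AC50 marks FXR activation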); settings: HepG2 Attagene TRANS FXR-GAL4 reporter transcription
# How it was run: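 After 24 h chemical treatment of transfected HepG2 cells, GAL4-UAS reporter transcripts driven by an exogenous FXR-GAL4 fusion were measured by RT-PCR and capillary electrophoresis. Increases over DMSO were fitted.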
# [16] = ATG_M_32_TRANS: Attagene TRANS-FACTORIAL HepG2 Assay for M32 Transcription Factor (Internal Marker) (AID 2282984; active = hit-call score of the fitted dose curve at least 0.9, where 1 is the maximum;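 also: transcript level of a background control reporter unit measured by RT-PCR and capillary electrophoresis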); settings: HepG2 Attagene TRANS M32 internal marker reporter
# How it was run: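 HepG2 cells transiently transfected with GAL4-UAS reporter units, dosed for 24 hours. Reporter mRNA quantified by RT-PCR, 6-FAM labelling, HpaI digestion and capillary electrophoresis; internal-marker signal fitted upward relative to DMSO.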
# [17] = ATG_NFI_CIS: Attagene CIS-FACTORIAL HepG2 Assay for human Nuclear Factor I (NFI) (AID 2282989); settings: HepG2 cis-regulatory reporter, NFI response element transcription; actives raise or lower the signal
# How it was run: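 Multiplexed cis-reporter system in human HepG2 cells reports native TF activity as reporter mRNA induction 24 h post-dose. Fragments labelled with 6-FAM, HpaI-digested and resolved by capillary electrophoresis; activity fitted both directions versus DMSO.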
# [18] = molecular target: Transcriptional activator Myb (Homo sapiens) (UniProt P10242); experiment: ATG_Myb_CIS: Attagene CIS-FACTORIAL HepG2 Assay for human Myeloblastosis (Myb) Proto-Oncogene Transcription Factor (AID 2282986); settings: HepG2 Attagene CIS-FACTORIAL Myb reporter transcription; actives raise or lower the signal
# How it was run: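 Using HepG2 liver cells bearing transiently transfected cis-promoter reporter constructs, the assay measures induction or loss of reporter mRNA after 24 hours of dosing. Detection used fluorescently labeled RT-PCR products separated by capillary electrophoresis.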
# [19] = ATG_NF_kB_CIS: Attagene CIS-FACTORIAL HepG2 Assay for human Nuclear Factor Kappa B (NF-kB) (AID 2282991); settings: HepG2 Attagene cis-factorial NF-kB reporter mRNA; actives raise or lower the signal
# How it was run: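 DMSO served as negative control and baseline for bidirectional curve fitting. Transiently transfected HepG2 cells were dosed for 24 h, then reporter transcripts were measured by RT-PCR with capillary electrophoresis detection.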
# [20] = molecular target: Oxysterols receptor LXR-beta (Homo sapiens) (UniProt P55055); experiment: ATG_LXRb_TRANS: Attagene TRANS-FACTORIAL HepG2 Assay for human Liver X Receptor beta (LXRb) (AID 2282981; active = hit-call score of the fitted dose curve at least 0.9, where 1 is the maximum); settings: HepG2 Attagene TRANS GAL4-LXRb reporter, mRNA
# How it was run: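 HepG2 cells transiently transfected with GAL4-UAS reporter units for chimeric NR-Gal4 proteins, dosed for 24 h. Reporter transcripts measured by RT-PCR and capillary electrophoresis; gain-of-signal fitting relative to DMSO.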
# Chain of Oxysterols receptor LXR-alpha (Homo sapiens) (Q13133 whole entry, looked up, the tested form may be a part): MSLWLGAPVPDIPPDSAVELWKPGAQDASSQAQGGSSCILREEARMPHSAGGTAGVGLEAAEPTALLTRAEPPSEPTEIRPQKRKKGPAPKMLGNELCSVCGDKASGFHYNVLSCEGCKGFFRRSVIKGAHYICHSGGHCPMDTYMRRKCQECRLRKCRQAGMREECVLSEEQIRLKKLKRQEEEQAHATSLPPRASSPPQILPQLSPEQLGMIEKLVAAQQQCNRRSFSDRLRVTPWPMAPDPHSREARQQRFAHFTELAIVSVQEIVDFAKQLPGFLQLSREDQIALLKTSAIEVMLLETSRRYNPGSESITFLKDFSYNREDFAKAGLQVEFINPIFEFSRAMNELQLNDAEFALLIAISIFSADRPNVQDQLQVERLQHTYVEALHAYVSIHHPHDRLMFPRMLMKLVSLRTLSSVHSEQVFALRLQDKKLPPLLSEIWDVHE
# Chain of Bile acid receptor (Homo sapiens) (Q96RI1 whole entry, looked up, the tested form may be a part): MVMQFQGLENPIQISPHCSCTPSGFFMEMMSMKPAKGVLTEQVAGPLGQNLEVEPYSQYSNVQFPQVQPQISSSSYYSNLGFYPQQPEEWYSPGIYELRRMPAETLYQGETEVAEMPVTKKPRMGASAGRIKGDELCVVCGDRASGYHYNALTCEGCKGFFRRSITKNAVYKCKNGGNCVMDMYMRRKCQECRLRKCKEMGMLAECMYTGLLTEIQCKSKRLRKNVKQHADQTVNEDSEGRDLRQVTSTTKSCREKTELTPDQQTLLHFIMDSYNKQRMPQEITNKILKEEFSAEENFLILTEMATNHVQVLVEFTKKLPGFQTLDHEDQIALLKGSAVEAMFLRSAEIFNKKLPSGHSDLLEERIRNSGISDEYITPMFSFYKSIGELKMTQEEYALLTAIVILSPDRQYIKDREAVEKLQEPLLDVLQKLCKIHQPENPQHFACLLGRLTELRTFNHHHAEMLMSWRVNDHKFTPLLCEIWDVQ
# Chain of Nuclear receptor subfamily 4 group A member 2 (Homo sapiens) (P43354 whole entry, looked up, the tested form may be a part): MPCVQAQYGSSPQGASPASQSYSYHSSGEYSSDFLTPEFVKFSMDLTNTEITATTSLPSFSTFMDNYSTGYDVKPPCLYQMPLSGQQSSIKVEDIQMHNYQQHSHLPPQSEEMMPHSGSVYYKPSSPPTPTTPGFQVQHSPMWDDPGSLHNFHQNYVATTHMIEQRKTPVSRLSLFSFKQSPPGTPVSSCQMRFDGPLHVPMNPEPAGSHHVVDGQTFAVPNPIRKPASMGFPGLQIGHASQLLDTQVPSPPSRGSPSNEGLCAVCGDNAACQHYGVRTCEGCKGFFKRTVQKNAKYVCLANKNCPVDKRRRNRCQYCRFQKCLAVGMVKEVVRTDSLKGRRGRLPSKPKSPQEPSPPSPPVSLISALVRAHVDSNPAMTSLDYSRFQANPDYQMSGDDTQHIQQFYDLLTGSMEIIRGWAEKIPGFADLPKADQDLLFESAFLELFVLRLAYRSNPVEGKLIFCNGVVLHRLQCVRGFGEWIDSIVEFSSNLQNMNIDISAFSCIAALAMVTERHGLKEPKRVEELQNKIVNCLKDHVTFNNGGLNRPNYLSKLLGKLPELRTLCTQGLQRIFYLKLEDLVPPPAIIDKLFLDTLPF
# Chain of Glucocorticoid receptor (Homo sapiens) (P04150 whole entry, looked up, the tested form may be a part): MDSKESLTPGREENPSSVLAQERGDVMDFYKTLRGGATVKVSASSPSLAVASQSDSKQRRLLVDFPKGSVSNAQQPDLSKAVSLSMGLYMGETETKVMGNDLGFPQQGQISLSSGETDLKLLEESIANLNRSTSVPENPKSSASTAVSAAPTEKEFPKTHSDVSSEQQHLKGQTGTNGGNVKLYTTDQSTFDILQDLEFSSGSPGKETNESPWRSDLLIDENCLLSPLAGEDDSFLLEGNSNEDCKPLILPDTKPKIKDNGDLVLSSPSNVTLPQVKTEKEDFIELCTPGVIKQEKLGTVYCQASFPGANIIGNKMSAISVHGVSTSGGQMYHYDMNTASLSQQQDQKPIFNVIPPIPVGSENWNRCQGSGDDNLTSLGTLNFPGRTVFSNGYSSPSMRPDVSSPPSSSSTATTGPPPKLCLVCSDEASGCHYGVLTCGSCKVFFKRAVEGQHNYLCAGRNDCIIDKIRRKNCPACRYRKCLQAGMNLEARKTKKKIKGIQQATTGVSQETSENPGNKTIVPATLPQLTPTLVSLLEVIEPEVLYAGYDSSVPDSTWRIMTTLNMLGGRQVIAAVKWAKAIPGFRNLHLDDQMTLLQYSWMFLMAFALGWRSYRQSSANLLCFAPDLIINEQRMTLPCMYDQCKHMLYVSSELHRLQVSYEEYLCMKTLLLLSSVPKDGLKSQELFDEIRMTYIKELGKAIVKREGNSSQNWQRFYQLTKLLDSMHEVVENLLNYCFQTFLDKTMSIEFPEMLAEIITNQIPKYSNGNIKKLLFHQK
# Chain of Myc proto-oncogene protein (Homo sapiens) (P01106 whole entry, looked up, the tested form may be a part): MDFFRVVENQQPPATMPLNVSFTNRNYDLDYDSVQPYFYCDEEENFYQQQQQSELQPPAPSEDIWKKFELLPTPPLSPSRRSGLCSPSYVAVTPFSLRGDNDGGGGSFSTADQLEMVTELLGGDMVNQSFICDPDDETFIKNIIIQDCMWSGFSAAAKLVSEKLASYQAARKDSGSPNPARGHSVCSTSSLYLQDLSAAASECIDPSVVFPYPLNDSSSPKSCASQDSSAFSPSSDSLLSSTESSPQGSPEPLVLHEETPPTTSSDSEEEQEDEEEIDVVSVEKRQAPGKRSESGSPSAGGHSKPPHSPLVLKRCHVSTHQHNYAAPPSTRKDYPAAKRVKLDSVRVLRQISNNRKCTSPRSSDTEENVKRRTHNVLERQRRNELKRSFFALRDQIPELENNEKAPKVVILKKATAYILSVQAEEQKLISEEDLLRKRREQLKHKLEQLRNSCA
# Chain of Hepatocyte nuclear factor 4-alpha (Homo sapiens) (P41235 whole entry, looked up, the tested form may be a part): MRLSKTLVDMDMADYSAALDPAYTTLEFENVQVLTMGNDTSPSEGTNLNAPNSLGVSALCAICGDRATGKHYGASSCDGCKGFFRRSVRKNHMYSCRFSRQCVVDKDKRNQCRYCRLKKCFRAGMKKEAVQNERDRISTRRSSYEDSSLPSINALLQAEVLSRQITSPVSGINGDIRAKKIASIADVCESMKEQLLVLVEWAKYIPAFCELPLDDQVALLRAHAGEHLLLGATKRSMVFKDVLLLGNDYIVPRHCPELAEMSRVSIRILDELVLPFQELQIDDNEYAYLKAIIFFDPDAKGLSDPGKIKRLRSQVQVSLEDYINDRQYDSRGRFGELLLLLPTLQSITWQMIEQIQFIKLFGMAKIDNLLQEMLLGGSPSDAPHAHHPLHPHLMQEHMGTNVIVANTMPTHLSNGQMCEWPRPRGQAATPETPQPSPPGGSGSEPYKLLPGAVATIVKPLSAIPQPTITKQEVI
# Chain of Cellular tumor antigen p53 (Homo sapiens) (P04637 whole entry, looked up): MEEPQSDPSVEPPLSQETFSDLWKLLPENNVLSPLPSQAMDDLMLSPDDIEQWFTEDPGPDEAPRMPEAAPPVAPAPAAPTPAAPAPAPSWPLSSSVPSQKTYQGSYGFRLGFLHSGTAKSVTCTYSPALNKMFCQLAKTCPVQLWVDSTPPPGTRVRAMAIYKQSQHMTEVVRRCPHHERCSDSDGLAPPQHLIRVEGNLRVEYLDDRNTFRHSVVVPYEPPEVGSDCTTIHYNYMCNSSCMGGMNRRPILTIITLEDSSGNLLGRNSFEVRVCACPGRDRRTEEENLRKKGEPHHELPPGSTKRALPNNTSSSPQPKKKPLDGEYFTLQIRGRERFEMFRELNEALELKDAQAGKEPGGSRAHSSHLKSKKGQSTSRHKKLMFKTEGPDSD
# Chain of Nuclear respiratory factor 1 (Homo sapiens) (Q16656 whole entry, looked up): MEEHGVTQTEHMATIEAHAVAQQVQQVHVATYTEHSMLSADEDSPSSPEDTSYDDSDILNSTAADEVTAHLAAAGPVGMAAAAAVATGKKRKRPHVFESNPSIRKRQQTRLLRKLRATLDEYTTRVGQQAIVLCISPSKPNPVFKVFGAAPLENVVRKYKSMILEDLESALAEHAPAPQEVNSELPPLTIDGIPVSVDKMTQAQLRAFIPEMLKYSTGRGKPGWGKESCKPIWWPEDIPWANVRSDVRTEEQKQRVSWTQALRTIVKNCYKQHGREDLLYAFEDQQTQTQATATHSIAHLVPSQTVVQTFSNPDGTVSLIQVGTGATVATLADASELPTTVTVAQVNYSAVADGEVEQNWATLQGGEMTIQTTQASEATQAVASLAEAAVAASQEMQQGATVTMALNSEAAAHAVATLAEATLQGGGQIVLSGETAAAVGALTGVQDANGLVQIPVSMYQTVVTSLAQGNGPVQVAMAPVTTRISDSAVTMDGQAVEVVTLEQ
# Chain of Transcriptional activator Myb (Homo sapiens) (P10242 whole entry, looked up): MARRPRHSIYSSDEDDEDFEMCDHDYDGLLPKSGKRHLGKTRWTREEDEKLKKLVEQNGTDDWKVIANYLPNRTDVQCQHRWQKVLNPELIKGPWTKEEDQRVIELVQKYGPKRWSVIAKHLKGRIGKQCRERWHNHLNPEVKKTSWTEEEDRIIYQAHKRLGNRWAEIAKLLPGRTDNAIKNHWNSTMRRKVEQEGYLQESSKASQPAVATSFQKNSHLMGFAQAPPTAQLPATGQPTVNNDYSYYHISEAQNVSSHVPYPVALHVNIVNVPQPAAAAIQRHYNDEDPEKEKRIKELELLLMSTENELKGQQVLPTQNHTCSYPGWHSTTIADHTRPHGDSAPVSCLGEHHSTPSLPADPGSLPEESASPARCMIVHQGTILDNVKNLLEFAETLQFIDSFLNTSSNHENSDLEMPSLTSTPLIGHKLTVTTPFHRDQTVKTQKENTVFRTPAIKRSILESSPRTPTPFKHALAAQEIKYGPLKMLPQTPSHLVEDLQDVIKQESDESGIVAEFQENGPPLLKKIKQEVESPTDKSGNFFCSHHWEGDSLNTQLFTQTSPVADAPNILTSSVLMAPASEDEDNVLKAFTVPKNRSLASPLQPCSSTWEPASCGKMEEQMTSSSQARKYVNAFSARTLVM
compound,measurement,setting,value
C[C@]12C=CC(=O)C=C1CC[C@H]1[C@@H]3C[C@@H](O)[C@](O)(C(=O)CO)[C@@]3(C)C[C@H](O)[C@@]12F,AC50,[1],0.0585 µM (active)
same,outcome,[2],inactive
same,outcome,[3],inactive
same,outcome,[4],inactive
same,outcome,[5],inactive
same,outcome,[6],inactive
same,outcome,[7],inactive
same,outcome,[8],inactive
same,outcome,[9],inactive
same,outcome,[10],inactive
same,outcome,[11],inactive
same,outcome,[12],inactive
same,outcome,[13],inactive
same,outcome,[14],inactive
CCCOc1ccc(S(=O)(=O)N2CCN(CC)CC2)cc1-c1nc2c(CC)n(Cc3ccccn3)nc2c(=O)[nH]1,outcome,[1],inactive
same,outcome,[15],inactive
same,outcome,[4],inactive
same,outcome,[16],inactive
same,outcome,[5],inactive
same,outcome,[6],inactive
same,outcome,[17],inactive
same,outcome,[7],inactive
same,AC50,[8],43 µM (active)
same,outcome,[9],inactive
same,outcome,[11],inactive
same,outcome,[12],inactive
same,outcome,[13],inactive
same,outcome,[14],inactive
O=C(O)c1cccc(C(=O)O)c1,outcome,[1],inactive
same,outcome,[15],inactive
same,outcome,[3],inactive
same,outcome,[16],inactive
same,outcome,[18],inactive
same,outcome,[6],inactive
same,outcome,[17],inactive
same,outcome,[7],inactive
same,outcome,[8],inactive
same,outcome,[11],inactive
same,outcome,[12],inactive
same,outcome,[13],inactive
same,outcome,[14],inactive
CCc1ccc(O)c(C(C)(C)C)c1,outcome,[1],inactive
same,outcome,[2],inactive
same,outcome,[16],inactive
same,AC50,[5],53.4 µM (active)
same,outcome,[6],inactive
same,AC50,[7],33.4 µM (active)
same,outcome,[19],inactive
same,AC50,[8],27.7 µM (active)
same,outcome,[10],inactive
same,AC50,[11],32.2 µM (active)
same,AC50,[12],39.3 µM (active)
same,AC50,[13],34.6 µM (active)
same,AC50,[14],39 µM (active)
OC(CCl)CCl,outcome,[1],inactive
same,outcome,[20],inactive
same,outcome,[3],inactive
same,outcome,[4],inactive
same,outcome,[16],inactive
same,outcome,[18],inactive
same,outcome,[6],inactive
same,outcome,[17],inactive
same,outcome,[7],inactive
same,outcome,[8],inactive
same,outcome,[10],inactive
same,outcome,[11],inactive
same,outcome,[12],inactive
same,outcome,[13],inactive
same,outcome,[14],inactive
Cc1cccc(O)c1C,outcome,[1],inactive
same,outcome,[15],inactive
same,outcome,[2],inactive
same,outcome,[3],inactive
same,outcome,[16],inactive
same,outcome,[5],inactive
same,outcome,[18],inactive
same,outcome,[6],inactive
same,outcome,[17],inactive
same,outcome,[7],inactive
same,outcome,[8],inactive
same,AC50,[10],168 µM (active)
same,outcome,[10],inactive
same,outcome,[11],inactive
same,outcome,[12],inactive
same,outcome,[13],inactive
same,outcome,[14],inactive
S=P(N1CC1)(N1CC1)N1CC1,outcome,[1],inactive
same,outcome,[15],inactive
same,outcome,[2],inactive
same,outcome,[3],inactive
same,outcome,[4],inactive
same,outcome,[16],inactive
same,outcome,[5],inactive
same,outcome,[18],inactive
same,outcome,[6],inactive
same,outcome,[7],inactive
same,outcome,[8],inactive
same,outcome,[10],inactive
same,outcome,[11],inactive
same,outcome,[12],inactive
same,outcome,[13],inactive
same,outcome,[14],inactive
